These results are taken from PubChem BioAssay (NCATS).

Test [1] concerns the target Lysosomal acid glucosylceramidase (Homo sapiens) (UniProt P04062). The test can be described thus: Glucocerebrosidase-p2 (AID 348; in the data active means potency below about 10 µM; further: potency means the concentration at half of the fitted maximal effect). The conditions noted are these: purified GBA, blue fluorogenic substrate, 40 min. In outline:
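Normal human glucocerebrosidase (0.2 nM) with blue fluorogenic substrate (80 uM final) in citrate/phosphate pH 5.9 with 10mM sodium taurocholate, 0.01% tween-20; 40 min RT, NaOH/glycine stop; fluorescence Ex 365/Em 440; AC50 from a titration from 0.6 nM upwards.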

Test [2] is described as follows: AP1 Signaling Pathway (AID 357; active means well fitted curve in either direction with a large enough effect, not every such curve was filed as active;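 further: ME-180 reporter cells stimulated with EGF at its EC50 level; on the % scale 0 is the no-effect control and ±100 the full control effect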). The conditions noted are these: ME-180 AP-1-bla reporter, EGF-induced, beta-lactamase ratio, 5 h; at 7.69 µM (top of the series) unless noted. The procedure, abridged: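 First, ME-180 AP-1-bla cells were cultured overnight at 37 °C in low-serum Opti-MEM. Next, titrated compounds with EC50 EGF were incubated 5 hours. Finally, CCF4 was added for 2.5 hours and the 460/530 nm ratio recorded.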

For test [3], the target named is Cytochrome P450 1A2 (Homo sapiens) (UniProt P05177). In words: p450-cyp1a2 (AID 410; calls by dose curve; further: potency means the concentration at half of the fitted maximal effect). In outline: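 Read-out is luminescence from luciferin produced by CYP1A2 demethylation of Luciferin-ME (100uM, at Km). Detection reagent stopped the 60 min NADPH-dependent reaction; signals were normalized to 57 uM furafylline.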
Cytochrome P450 1A2 (Homo sapiens), sequence (P05177 whole entry, looked up): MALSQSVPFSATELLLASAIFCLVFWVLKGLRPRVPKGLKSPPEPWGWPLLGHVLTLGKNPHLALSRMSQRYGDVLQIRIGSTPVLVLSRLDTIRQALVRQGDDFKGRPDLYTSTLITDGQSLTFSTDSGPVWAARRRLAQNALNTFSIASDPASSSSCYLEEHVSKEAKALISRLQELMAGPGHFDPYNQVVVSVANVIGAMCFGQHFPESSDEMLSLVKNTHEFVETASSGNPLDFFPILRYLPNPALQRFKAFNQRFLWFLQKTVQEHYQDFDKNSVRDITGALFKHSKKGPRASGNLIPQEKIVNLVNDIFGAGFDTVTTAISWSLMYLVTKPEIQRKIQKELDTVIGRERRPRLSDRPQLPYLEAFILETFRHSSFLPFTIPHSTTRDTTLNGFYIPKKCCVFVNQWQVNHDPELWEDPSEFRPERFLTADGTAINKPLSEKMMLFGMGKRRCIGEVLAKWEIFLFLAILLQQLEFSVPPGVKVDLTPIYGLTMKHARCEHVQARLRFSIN
The nature of test [4]: NFAT Signaling Pathway (AID 444; active means well fitted curve in either direction with a large enough effect, not every such curve was filed as active;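 further: carbachol stimulus at about its EC50 of 1 µM final; on the % scale 0 is the no-effect control and ±100 the full control effect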). The conditions noted are these: Jurkat NFAT-bla M1, carbachol, beta-lactamase ratio, 5 h; at 7.69 µM (top of the series) unless noted. In outline: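 Jurkat cells with NFAT-driven β-lactamase reporter and co-expressed M1 receptor, stimulated with carbachol (final 1 uM, ~EC50), compound titration, 5 h at 37 °C. CCF4 loaded 1 h at RT; 460/530 nm ratio gave %activity and AC50.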

The nature of test [5]: Stat Signaling Pathway (AID 446; active means well fitted curve in either direction with a large enough effect, not every such curve was filed as active;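 further: ME-180 cervical cancer cells given 40 pM IL-6 alongside compound; SIE-controlled beta-lactamase reporter measured as 460/530 nm FRET emission ratio; on the % scale 0 is the no-effect control and ±100 the full control effect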). The conditions noted are these: ME-180 (cervical carcinoma) SIE beta-lactamase reporter, IL-6 stimulated, 5 h; at 7.69 µM (top of the series) unless noted. In outline: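 Normalization used AC90 stimulation (300 pM IL-6) and AC90 inhibition (125 nM pan-JAK inhibitor at 40 pM IL-6). The underlying signal is SIE-driven beta-lactamase in ME-180 cells after 5 h IL-6 exposure with compound.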

Test [6] deals with Glucocorticoid receptor (Homo sapiens) (UniProt P04150). The test can be described thus: GR-GFP Redistribution (AID 450;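 active means compounds whose dose series gives a full or clear partial fitted curve of increased nuclear translocation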; further: potency means the concentration at half of the fitted maximal effect). The conditions noted are these: U2OS GR-GFP nuclear translocation, laser cytometry, 2 h.
Glucocorticoid receptor (Homo sapiens), sequence (P04150 whole entry, looked up, the tested form may be a part): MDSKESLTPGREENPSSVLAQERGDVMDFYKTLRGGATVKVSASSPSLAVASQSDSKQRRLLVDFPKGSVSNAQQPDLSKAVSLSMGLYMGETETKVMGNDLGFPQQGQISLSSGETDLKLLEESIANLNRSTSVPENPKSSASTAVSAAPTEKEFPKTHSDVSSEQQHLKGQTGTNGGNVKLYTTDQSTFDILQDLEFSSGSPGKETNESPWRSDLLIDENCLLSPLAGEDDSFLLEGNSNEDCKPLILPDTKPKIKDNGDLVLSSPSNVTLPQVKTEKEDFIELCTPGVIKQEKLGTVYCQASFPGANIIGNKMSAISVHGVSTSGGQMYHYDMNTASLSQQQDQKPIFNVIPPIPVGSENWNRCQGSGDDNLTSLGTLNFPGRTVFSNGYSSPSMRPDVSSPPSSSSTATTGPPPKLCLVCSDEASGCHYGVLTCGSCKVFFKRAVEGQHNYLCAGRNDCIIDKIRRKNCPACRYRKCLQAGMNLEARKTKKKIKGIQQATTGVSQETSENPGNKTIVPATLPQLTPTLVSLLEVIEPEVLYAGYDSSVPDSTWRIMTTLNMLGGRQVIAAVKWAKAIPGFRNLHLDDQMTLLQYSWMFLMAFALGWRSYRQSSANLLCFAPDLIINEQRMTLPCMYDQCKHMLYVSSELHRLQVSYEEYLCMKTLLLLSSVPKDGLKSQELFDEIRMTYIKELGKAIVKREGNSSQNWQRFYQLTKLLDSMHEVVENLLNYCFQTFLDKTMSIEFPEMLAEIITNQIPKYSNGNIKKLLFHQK
The target is the same in test [7]. In words: GR-EFC Redistribution (AID 451; calls by dose curve; further: potency means the concentration at half of the fitted maximal effect). Particulars: CHO-K1 GR-EFC translocation, beta-gal luminescence, 2 h. The procedure, abridged: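 CHO-K1 cells expressing nuclear EA and GR-ED fragments of b-gal; compounds titrated up to 46 uM final, 2 h at 37 C. GR nuclear translocation read as complemented b-gal luminescence after 1 h RT detection.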
Test [8] addresses Mitogen-activated protein kinase 10 (Mus musculus) (UniProt Q61831). The test can be described thus: JNK3 AlphaScreen Assay (AID 530; active means well fitted curve in either direction with a large enough effect, not every such curve was filed as active;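 further: kinase came from lysate of stimulated human HepG2 cells; signal reports phosphorylation of biotinylated GST-cJun 1-79 at Ser73 with 10 µM ATP; on the % scale 0 is the no-effect control and ±100 the full control effect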). In outline: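 HepG2 lysate (IL-1b/TNFa pre-activated) + biotin-GST-cJun 1-79 + anti-pSer73 cJun; cpd titration, 15 min RT; ATP 10 uM start; Tris pH 7.6, MgCl2, DTT, vanadate; beads in EDTA buffer; AlphaScreen.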
The target in test [9] is Cytochrome P450 3A4 (Homo sapiens) (UniProt P08684). The test can be described thus: qHTS Assay for Inhibitors and Substrates of Cytochrome P450 3A4 (AID 884). Further: nearly all actives have a fitted effect of over 50% in size. Further: potency means the concentration at half of the fitted maximal effect. In outline:
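Luminescent readout of luciferin produced by CYP3A4 (20 nM) dealkylation of Luciferin-PPXE, 25 uM (its KM). NADPH-driven reaction ran 60 min at RT after 10 min compound preincubation; data scaled to 57 uM ketoconazole as 100% inhibition.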

For test [10] the target is unchanged. In words: qHTS Assay for Activators of Cytochrome P450 3A4 (AID 885). Further: nearly all actives have a fitted effect of over 65% in size. In outline: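 Human CYP3A4 dealkylates Luciferin-PPXE to luciferin, which luciferase detection converts to light. Substrate was at its KM (25uM), buffer 200mM KPO4, reaction 60 min at RT.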
The target of test [11] is Cytochrome P450 2C19 (Homo sapiens) (UniProt P33261). The test can be described thus: qHTS Assay for Inhibitors and Substrates of Cytochrome P450 2C19 (AID 899). Further: nearly all actives have a fitted effect of over 60% in size. Further: potency means the concentration at half of the fitted maximal effect. In outline: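 Luminescent read-out of luciferin formed from Luciferin-H EGE (10uM, equal to KM). Enzyme 5nM in 50mM KPO4; compound added, 10 min at 37C, then NADPH regenerating system for 60 min at 37C. Full inhibition defined by 57uM ketoconazole.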

A short description of test [12]: qHTS Assay for Lipid Storage Modulators (AID 1519; calls by dose curve). Particulars: Drosophila S3 cells, BODIPY lipid droplet/cell ratio, laser cytometry, cells loaded with oleic acid. In outline: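 Cells seeded at 5,000 per well were treated with compounds over a concentration series and loaded with oleic acid (400 uM, as added). Lipid droplet fluorescence (488 nm excitation, 500-530 nm channel) was read by laser-scanning cytometry and normalized to 20 uM Triacsin C.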

Test [13] concerns the target Dual specificity protein kinase CLK4 (Homo sapiens) (UniProt Q9HAZ1). The test can be described thus: qHTS Assay for Inhibitors of CDC-like Kinase 4 (Kinase-Glo Assay) (AID 1770). Further: potency means the concentration at half of the fitted maximal effect; nearly all actives have a fitted effect of over 65% in size. In outline:
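Inhibition was judged from remaining ATP, measured by Ultra-Glo luciferase bioluminescence after Clk4 (25 nM) had acted on RS peptide at 1 uM ATP for 4.5 hours, room temperature.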

Test [14] has the same target. In words: qHTS Assay for Inhibitors of CDC-like Kinase 4 (ADP-Glo Assay) (AID 1771). Further: potency means the concentration at half of the fitted maximal effect; nearly all actives have a fitted effect of over 70% in size. In outline:
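In this ADP-Glo format, 1 uM ATP and 100 uM RS peptide served as substrates for 25 nM Clk4 in Mg2+/EGTA/DTT/Triton buffer; reactions ran 1 hr at room temperature before luminescent ADP quantification.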

The target of test [15] is Ubiquitin carboxyl-terminal hydrolase 1 (Homo sapiens) (UniProt O94782). The test can be described thus: Inhibitors of USP1/UAF1: Pilot qHTS (AID 504865).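 Further: rhodamine fluorescence freed from ubiquitin-rhodamine substrate followed over time; top concentration of the series differs between compounds; on the % scale 0 is the no-effect control and ±100 the full control effect; nearly all actives have a fitted effect of over 35% in size.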 The procedure, abridged:
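Kinetic fluorescence assay: 1nM USP1/UAF1, 15 min compound preincubation, then 150nM Ub-Rho; 480/540 nm.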

Test [16] has as its target Rap guanine nucleotide exchange factor 3 (Homo sapiens) (UniProt O95398). In words: Confirmatory qHTS for antagonist of cAMP-regulated guanine nucleotide exchange factor 3 (EPAC1) (AID 1645880). Further: nearly all actives have a fitted effect of over 55% in size. Further: potency means the concentration at half of the fitted maximal effect.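 On activity, negative = inhibition: plate controls were DMSO only for no effect and full effect of the ATA control for full effect.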 In outline:
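Released BODIPY-GDP fluoresces less than Rap1-bound BODIPY-GDP; the signal is followed at 480/540 nm at 5-min intervals over 30 min, after 5 min at room temperature. Reactions contain 100 nM EPAC1, 250 nM RAP1B-BODIPY-GDP and 50 uM GDP; results are normalized to ATA and DMSO.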

Test [17] shares this target. In words: Confirmatory qHTS for agonist of cAMP-regulated guanine nucleotide exchange factor 3 (EPAC1) (AID 1645881).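 Further: EPAC1 catalysed release of BODIPY-GDP from Rap1B seen as fluorescence loss; 100% = effect of cAMP agonist control; nearly all actives have a fitted effect of over 75% in size.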
Test [18] deals with Rap guanine nucleotide exchange factor 4 (Homo sapiens) (UniProt Q8WZA2). In words: Confirmatory qHTS for agonist of cAMP-regulated guanine nucleotide exchange factor 4 (EPAC2) (AID 1645884).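 Further: nucleotide exchange releases bodipy-GDP from Rap1 and this lowers its fluorescence; on the % scale 0 is the no-effect control and ±100 the full control effect; nearly all actives have a fitted effect of over 65% in size.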
Rap guanine nucleotide exchange factor 4 (Homo sapiens), sequence (Q8WZA2 whole entry, looked up): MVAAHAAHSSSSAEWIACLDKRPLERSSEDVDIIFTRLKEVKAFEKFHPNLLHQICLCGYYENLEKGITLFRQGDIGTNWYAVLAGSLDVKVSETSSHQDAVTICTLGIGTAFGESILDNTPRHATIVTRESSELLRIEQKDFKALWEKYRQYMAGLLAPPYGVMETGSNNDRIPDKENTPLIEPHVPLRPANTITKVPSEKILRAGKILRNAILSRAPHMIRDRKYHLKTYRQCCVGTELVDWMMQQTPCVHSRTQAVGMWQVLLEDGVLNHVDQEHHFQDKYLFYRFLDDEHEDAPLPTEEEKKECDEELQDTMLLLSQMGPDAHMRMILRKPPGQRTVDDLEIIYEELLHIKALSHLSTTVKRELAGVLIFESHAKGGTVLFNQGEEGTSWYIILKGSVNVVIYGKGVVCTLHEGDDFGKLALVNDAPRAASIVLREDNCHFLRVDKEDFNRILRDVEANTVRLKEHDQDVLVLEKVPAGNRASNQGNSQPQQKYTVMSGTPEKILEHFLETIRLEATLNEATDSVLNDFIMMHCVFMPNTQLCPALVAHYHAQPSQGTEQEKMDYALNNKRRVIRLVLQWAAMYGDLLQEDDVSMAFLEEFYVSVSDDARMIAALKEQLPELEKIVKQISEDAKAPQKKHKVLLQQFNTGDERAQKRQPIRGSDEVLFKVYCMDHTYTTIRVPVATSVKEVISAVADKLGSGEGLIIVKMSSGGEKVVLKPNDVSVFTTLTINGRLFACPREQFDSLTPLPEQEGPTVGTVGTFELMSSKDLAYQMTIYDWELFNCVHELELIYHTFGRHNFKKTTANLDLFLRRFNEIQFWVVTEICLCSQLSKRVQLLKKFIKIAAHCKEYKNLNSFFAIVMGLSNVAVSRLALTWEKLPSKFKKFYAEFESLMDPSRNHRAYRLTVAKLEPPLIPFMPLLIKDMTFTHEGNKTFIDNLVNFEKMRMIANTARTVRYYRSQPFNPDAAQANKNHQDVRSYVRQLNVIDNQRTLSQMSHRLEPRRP
For test [19] the target is unchanged. In words: Confirmatory qHTS for antagonist of cAMP-regulated guanine nucleotide exchange factor 4 (EPAC2) (AID 1645885). Further: nearly all actives have a fitted effect of over 25% in size. Further: potency means the concentration at half of the fitted maximal effect.
The target in test [20] is 3',5'-cyclic-AMP phosphodiesterase 4B (Homo sapiens) (UniProt Q07343). In words: qHTS Assay for Inhibitors of PDE-IV (AID 607; active means well fitted activation curve with a large enough effect in the main read-out, with a control signal flat, not every such curve was filed as active; further: % of control where 0% means no effect). In outline:
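HEK293 ACTOne cells with CNG channel (1000/well), endogenous PDE4; membrane potential dye, compounds up to 22.9 uM final. Fluorescence Ex 535/Em 590; RO 20-1724 (100 uM final) as reference.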

Test [21] addresses Cytochrome P450 2C9 (Homo sapiens) (UniProt P11712). In words: qHTS Assay for Inhibitors and Substrates of Cytochrome P450 2C9 (AID 883). Further: on the % scale 0 is the no-effect control and ±100 the full control effect; nearly all actives have a fitted effect of over 60% in size. In outline: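 10nM CYP2C9 + 100uM Luciferin-H (=KM), 25mM KPO4; cpd 10 min 37C; NADPH regen, 60 min 37C; stop/detect with P450 Glo-Buffer 20 min; luminescence. Norm. to 57uM sulphaphenazole as full inhibition.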
For test [22], the target named is Cytochrome P450 2D6 (Homo sapiens) (UniProt P10635). The test can be described thus: qHTS Assay for Inhibitors and Substrates of Cytochrome P450 2D6 (AID 891).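 Further: luciferin methyl ether substrate demethylated by CYP2D6 with NADPH regeneration; on the % scale 0 is the no-effect control and ±100 the full control effect; nearly all actives have a fitted effect of over 60% in size.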 In outline:
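Luminescent read-out of luciferin formed by 5 nM human CYP2D6 demethylating 30 uM Luciferin-ME EGE (Km level) over 60 min at room temperature after NADPH regeneration addition. Data normalized to full inhibition by 1.43 uM quinidine.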

Test [23] is described as follows: Confirmation and Secondary Assay for Modulators of Hemoglobin Beta Chain Splicing at IVS2 654 locus (AID 910).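 Further: HeLa cells stably carrying EGFP split by mutant beta-globin IVS2-654 intron; % of control where 0% means no effect.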 In outline: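 HeLa cells stably expressing EGFP interrupted by β-globin IVS2-654 intron, seeded overnight in Opti-MEM/2% FCS, then treated 2 days at 37 °C. Restored splicing read as total peak GFP intensity per well by laser scanning cytometry (488 nm excitation, 500–520 nm emission); 500 nM antisense PNA as control.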

Test [24] in a line: Confirmation and Secondary Assay for Modulators of Hemoglobin Beta Chain Splicing at IVS2 705 locus (AID 930).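 Further: HeLa cells stably expressing the EGFP-705 splicing reporter; GFP fluorescence per well restored by corrected splicing of the IVS2-705 intron in EGFP; % of control where 0% means no effect.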 In outline: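 First, HeLa EGFP-705 cells are seeded at 500/well in Optimem with 2% FCS and left overnight. Next, compound or DMSO is added for 2 days. Finally wells are laser-scanned and total peak GFP intensity scored.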
The target in test [25] is DNA dC->dU-editing enzyme APOBEC-3G (Homo sapiens) (UniProt Q9HC16). The test can be described thus: qHTS for inhibitors of Vif-A3G interactions: Validation (AID 588379). Further: 0% is about no effect. In outline:
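Yellow fluorescence (Ex 488, Em 500-530) of Vif-coexpressing HeLa A3G-eYFP cells, scanned by Acumen cytometer, reports blocked A3G degradation. Cells plated at 700/well overnight at 37 deg C before compound addition, then a further overnight compound incubation at 37 deg C.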

The target of test [26] is Cytochrome P450 2D6 (Homo sapiens) (UniProt P10635). In words: Cytochrome P450 family 2 subfamily D member 6 (CYP2D6) small molecule antagonists: luciferase biochemical (cell-free) qHTS assay (AID 1645840; active means well fitted curve in the direction sought with a large enough effect in the repeat runs; an effect the other way counts as inactive or inconclusive; further: on the % scale 0 is the no-effect control and ±100 the full control effect; nearly all actives have a fitted effect of over 55% in size). The procedure, abridged: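 P450-Glo CYP2D6 system: proluciferin substrate converted by enzyme to luciferin, read by luminescence proportional to activity. Enzyme-substrate mix with compound 10 min at room temperature, then NADPH regeneration 1 h before detection reagent.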

Test [27] concerns the target Cytochrome P450 2C9 (Homo sapiens) (UniProt P11712). The test can be described thus: Cytochrome P450 family 2 subfamily C member 9 (CYP2C9) small molecule antagonists: luciferase biochemical (cell-free) qHTS assay (AID 1645842; active means well fitted curve in the direction sought with a large enough effect in the repeat runs; an effect the other way counts as inactive or inconclusive; further: on the % scale 0 is the no-effect control and ±100 the full control effect; nearly all actives have a fitted effect of over 55% in size). The procedure, abridged:
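P450-Glo CYP2C9 system: proluciferin substrate with enzyme in mix containing 0.4% BSA, 10 min at room temperature, then NADPH regeneration solution added and incubated 1 h at 37C. Detection reagent stopped reaction; luminescence read after 20 min as RLU.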

The mark [28] stands for this setting: measured here: cell count channel max response.
Where [29] appears, read: measured here: lipid channel max response.

The structures appear in SMILES notation. Values joined by “and” are separate entries in the source; they are usually repeats but may differ in a detail not shown here. Equal entries are not always repeated. Inconclusive results are not listed. Active and inactive are the calls of the source. Unless noted, the call rests on the fitted dose curve; in most records, active means well fitted curve in the direction sought with a large enough effect; inconclusive means small, poorly fitted or top-dose-only effect, or another doubt; inactive means no such curve, though single readings can be large; an effect the other way counts as inactive or inconclusive.

Ubiquitin carboxyl-terminal hydrolase 1 (Homo sapiens), sequence (O94782 whole entry, looked up): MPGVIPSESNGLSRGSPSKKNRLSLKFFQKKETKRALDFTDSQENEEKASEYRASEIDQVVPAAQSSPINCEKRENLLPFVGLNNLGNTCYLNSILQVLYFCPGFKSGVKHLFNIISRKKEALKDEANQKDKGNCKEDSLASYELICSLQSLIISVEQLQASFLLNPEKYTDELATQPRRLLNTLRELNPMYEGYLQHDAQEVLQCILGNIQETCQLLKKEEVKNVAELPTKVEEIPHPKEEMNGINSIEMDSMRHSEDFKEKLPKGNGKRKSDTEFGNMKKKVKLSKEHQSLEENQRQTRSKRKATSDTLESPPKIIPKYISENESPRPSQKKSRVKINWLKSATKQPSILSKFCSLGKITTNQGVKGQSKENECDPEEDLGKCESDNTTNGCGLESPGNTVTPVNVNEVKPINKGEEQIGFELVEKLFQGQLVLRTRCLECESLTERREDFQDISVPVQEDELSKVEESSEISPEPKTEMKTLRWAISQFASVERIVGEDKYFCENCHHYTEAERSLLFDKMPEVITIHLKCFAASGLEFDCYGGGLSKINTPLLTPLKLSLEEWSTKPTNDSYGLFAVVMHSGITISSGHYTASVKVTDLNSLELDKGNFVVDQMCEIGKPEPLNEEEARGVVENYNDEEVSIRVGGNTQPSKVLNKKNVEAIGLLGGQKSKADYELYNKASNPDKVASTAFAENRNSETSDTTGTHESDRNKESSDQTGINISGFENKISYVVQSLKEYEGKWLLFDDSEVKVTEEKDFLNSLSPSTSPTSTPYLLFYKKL
Cytochrome P450 3A4 (Homo sapiens), sequence (P08684 whole entry, looked up): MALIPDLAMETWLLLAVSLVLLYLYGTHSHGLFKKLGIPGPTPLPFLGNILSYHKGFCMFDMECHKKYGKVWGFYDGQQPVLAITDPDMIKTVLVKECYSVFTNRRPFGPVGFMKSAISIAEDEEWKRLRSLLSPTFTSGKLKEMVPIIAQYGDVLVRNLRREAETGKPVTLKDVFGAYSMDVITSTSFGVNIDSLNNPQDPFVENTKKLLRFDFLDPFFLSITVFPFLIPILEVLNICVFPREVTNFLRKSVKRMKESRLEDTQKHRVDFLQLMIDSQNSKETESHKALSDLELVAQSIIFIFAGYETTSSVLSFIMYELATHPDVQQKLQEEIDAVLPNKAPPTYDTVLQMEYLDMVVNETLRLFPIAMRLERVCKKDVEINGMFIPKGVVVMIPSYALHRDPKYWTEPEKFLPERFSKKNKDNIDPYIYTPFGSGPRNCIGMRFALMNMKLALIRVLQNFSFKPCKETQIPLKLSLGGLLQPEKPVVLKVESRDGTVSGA
Rap guanine nucleotide exchange factor 3 (Homo sapiens), sequence (O95398 whole entry, looked up): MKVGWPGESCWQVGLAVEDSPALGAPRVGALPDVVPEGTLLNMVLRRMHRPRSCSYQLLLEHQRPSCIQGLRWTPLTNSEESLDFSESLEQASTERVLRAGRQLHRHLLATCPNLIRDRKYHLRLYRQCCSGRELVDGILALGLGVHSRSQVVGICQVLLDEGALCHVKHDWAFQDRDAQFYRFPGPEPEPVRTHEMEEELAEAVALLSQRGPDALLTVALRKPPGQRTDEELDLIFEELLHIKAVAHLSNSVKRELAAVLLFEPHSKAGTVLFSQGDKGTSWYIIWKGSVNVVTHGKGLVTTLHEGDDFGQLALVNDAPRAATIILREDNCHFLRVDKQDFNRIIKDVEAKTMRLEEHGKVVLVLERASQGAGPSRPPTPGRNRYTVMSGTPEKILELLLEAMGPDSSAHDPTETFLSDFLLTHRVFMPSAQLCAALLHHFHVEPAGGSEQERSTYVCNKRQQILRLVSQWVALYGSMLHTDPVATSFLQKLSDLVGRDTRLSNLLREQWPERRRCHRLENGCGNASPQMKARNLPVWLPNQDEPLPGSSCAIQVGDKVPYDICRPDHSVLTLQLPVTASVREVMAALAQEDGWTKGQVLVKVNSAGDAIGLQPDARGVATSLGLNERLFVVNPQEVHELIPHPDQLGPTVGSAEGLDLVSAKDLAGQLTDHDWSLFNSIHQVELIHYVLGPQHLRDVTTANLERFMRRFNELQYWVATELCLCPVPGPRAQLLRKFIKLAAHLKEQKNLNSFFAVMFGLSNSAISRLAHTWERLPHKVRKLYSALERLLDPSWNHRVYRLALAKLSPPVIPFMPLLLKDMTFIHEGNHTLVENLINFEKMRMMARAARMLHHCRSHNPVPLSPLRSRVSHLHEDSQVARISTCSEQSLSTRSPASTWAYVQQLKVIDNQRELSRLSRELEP
Cytochrome P450 2C9 (Homo sapiens), sequence (P11712 whole entry, looked up): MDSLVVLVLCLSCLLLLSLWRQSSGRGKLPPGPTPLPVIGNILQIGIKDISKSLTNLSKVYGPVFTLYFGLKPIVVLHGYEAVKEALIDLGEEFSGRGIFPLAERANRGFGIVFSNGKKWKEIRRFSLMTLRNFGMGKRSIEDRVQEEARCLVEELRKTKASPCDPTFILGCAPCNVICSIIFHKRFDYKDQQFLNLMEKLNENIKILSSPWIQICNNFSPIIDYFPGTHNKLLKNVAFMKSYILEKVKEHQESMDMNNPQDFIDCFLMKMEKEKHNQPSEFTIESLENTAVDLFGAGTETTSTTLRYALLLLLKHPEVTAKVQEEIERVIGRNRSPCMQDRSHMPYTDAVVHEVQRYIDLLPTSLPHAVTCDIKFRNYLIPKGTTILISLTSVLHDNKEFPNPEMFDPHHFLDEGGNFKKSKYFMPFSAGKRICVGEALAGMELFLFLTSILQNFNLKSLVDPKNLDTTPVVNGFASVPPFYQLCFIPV

Take `Cc1ccccc1-c1ccc2ncnc(N(C)C)c2c1`: the Potency in test [1] is > 11.4 µM (inactive); in test [3] it was 631 nM (active); in test [6], > 46 µM (inactive); in [7] it was > 46 µM (inactive); in test [9], 3.16 µM (active); in test [11], 7.94 µM (active). The Potency in test [13] was 15.8 µM (active); in test [14], 28.2 µM (active). In addition, the activity change, negative = inhibition in test [2] was 13.7% (inactive); in [4], 7.63% (inactive); in test [12] (at 57.5 µM (top of the series)) it was 1.72% (inactive). Moreover, the activity, negative = inhibition in [5] is -4.62% (inactive). Moreover, the Potency entry in test [8], in test [10], in test [15], in test [16], in test [17] and in test [18] was “inactive” throughout. For the same compound, in test [19], the Potency entry was “inactive”. The max response in test [12] (setting [28]) is -2.12%; in test [12] (setting [29]), -3.73%.
For `COc1cc2ccc(=O)oc2cc1O`, the Potency is 5.01 µM (active) and 12.6 µM (active) in [3]; > 20.6 µM (inactive) and > 46 µM (inactive) in test [6]; > 20.6 µM (inactive) and > 46 µM (inactive) in [7]. Further, the Potency result in test [8], in test [20], in test [21], in test [9], in test [22] and in test [11] was “inactive” in each case. The Potency result in test [23], in test [15], in [16], in [17], in test [18] and in [19] was “inactive” throughout. In addition, the call in test [24] and in test [25] was inactive. The results for the activity change, negative = inhibition in test [12] (at 25.7 µM (top of the series)) and in [12] (at 57.5 µM (top of the series)) were -4.36% (inactive) and 6.76% (inactive), respectively. Moreover, the max response was -18% and -2.53% in test [12] (setting [28]); -21.2% and 0.189% in test [12] (setting [29]).
As for `COC(=O)c1c(C)cc(OC(=O)c2c(C)cc(O)c(C=O)c2O)c(C)c1O`, the call in [24] was inactive. For the same compound, the activity change, negative = inhibition in [12] (at 57.5 µM (top of the series)) is -6.06% (inactive). Besides, the max response in test [12] (setting [28]) was -15.4%; in [12] (setting [29]) it was -19%. The Potency result in [15], in test [26] and in [27] was “inactive” throughout.
Regarding `NC(Cc1ccc(O)c(O)c1)C(=O)O` (stereo unspecified), the Potency result in test [9], in test [23], in [26], in test [27], in test [17] and in test [18] was “inactive” throughout. Moreover, the compound was called inactive in [24]. Besides, the activity change, negative = inhibition in test [12] (at 57.5 µM (top of the series)) is 11.6% (inactive). Also, the max response was 4.16% in test [12] (setting [28]) and 20.4% in test [12] (setting [29]). The Potency in test [16] is 1.4 µM (active); in test [19], 44.1 µM (active).
